# ChEMBL document CHEMBL3433997, “St. Jude Leishmania screening dataset” (2016)
# Columns and labels:
# Assay type in all cases: functional
# [1] = molecular target: Solute carrier family 2, facilitated glucose transporter member 1 (Homo sapiens) (UniProt P11166); test: ST_JUDE_LEISH: Cytotoxicity at 2uM final concentration against transgenic Leishmania Mexicana promastigotes LmGLUT1 that are glucose transport deficient and complemented with the human glucose transporter GLUT1. Activity is measured by DNA content using SYBR green in vitro
# Solute carrier family 2, facilitated glucose transporter member 1 (Homo sapiens), sequence (P11166 whole entry): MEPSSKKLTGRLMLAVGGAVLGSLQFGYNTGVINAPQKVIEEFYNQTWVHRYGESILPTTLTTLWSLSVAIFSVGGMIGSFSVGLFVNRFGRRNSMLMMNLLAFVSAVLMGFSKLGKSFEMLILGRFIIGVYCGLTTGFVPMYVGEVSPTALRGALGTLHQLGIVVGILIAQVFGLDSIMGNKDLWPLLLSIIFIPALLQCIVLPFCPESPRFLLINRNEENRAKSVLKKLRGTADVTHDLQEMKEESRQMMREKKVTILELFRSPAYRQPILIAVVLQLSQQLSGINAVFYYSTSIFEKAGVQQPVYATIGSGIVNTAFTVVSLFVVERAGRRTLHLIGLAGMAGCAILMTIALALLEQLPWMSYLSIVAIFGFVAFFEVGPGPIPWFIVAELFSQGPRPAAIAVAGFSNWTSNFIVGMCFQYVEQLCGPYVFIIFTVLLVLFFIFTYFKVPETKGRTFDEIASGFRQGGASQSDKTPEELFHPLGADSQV
# [2] = molecular target: Hexose transporter 1 (Plasmodium falciparum) (UniProt O97467); test: ST_JUDE_LEISH: Cytotoxicity at 2uM final concentration against transgenic Leishmania Mexicana promastigotes LmPfHT that are glucose transport deficient and complemented with the Plasmodium falciparum hexose transporter. Activity is measured by DNA content using SYBR green in vitro
# [3] = molecular target: Glucose transporter (Leishmania mexicana) (UniProt O61059); test: ST_JUDE_LEISH: Cytotoxicity at 2uM final concentration against transgenic Leishmania Mexicana promastigotes LmGT2 that are glucose transport deficient and complemented with the L. Mexicana glucose transporter 2. Activity is measured by DNA content using SYBR green in vitro
SMILES,inhibition [1],inhibition [2],inhibition [3]
COc1ccc2nccc(NC(=O)C3CCC(NCc4cnc(SC)c([N+](=O)[O-])c4)CC3)c2n1 (stereo unspecified),10.5%,10.3%,20.7%
COc1ccc(OC)c(-c2cccc(-c3cccc(NC(=O)c4ccc([N+](=O)[O-])o4)c3)n2)c1,6.43%,9.55%,3.3%
O=C(Nc1ccc(OC2CCN(Cc3ccc(F)cc3)CC2)cc1)c1cccs1,-0.82%,0.37%,-2.79%
CC(C)(C)c1ccc(-c2cc(C(=O)N[C@@H](CO)C(=O)O)on2)cc1.CC(C)(C)c1ccc(-c2nocc2C(=O)N[C@@H](CO)C(=O)O)cc1,4.07%,3.4%,6.48%
CN(C)CCOc1cc(NC(=O)Nc2cccc3c(-c4ccncc4)cccc23)ccc1I,4.55%,3.67%,4.12%
COc1ccc(CNc2ncc(-c3ccsc3)c(-c3nccs3)n2)cc1OC,0.9%,0.94%,2.07%
O=C1CSc2ccc(CNC3CCN(CCc4c(Cl)cnc5ccc(Cl)cc45)CC3)nc2N1,0.88%,-0.05%,-1.85%
O=C(c1ccc(OCCn2ccnc2)cc1)N1CCC(c2ccc(Br)cc2)C1 (stereo unspecified),0.09%,3.01%,0.49%
CC(C)(C)c1ccc(NC(=O)c2cccc(CN3CCCN(CC4CCCCC4)CC3)c2)cc1,3.24%,1.77%,3.88%
COc1ccc(Nc2nccc(N3CCC(NC(=O)C(C)c4ccc(Cl)cc4)C3)n2)cc1 (stereo unspecified),-0.18%,0.96%,1.34%
Cc1ccc2nc(C)cc(N/N=C/c3cccc([N+](=O)[O-])c3)c2c1,4.41%,4.99%,1.37%
Oc1ccc(CCNc2nc(NCCCOc3cccc(-c4ccccc4)c3)nc(N3CCNCC3)n2)cc1,2.65%,2.83%,2.5%
CCOC(=O)c1ccc(NC(=O)Nc2ccc(-c3ccc(-c4nc5cccc(C)c5[nH]4)s3)cc2)cc1,1.67%,0.41%,0.88%
N[C@@H](CCNC1CCN(c2cccc(C(F)(F)F)c2)CC1)Cc1ccc(F)c(F)c1,99.5%,54.5%,101%
CS(=O)(=O)c1cc2c(Nc3ccc(N4CCOCC4)cc3)c(C(N)=O)cnc2cc1Br,4.41%,1.07%,3.69%
CC(CN(C)C)C(=O)Nc1ccc(-c2cccc(-c3nc4ccccc4[nH]3)c2)cc1 (stereo unspecified),5.14%,4.81%,8.05%
O=C(/C=C/c1ccc(Cl)c(Cl)c1)NCCCCCN1CCC(NC(=O)Nc2ccc(Cl)c(C(F)(F)F)c2)CC1,1.18%,0.31%,1.66%
COc1c(C2CCN(CCCCNC(=O)C=Cc3cc4cc(Cl)ccc4o3)CC2)ccc2c1CCCC2,2.11%,0.56%,0.08%
Cc1ccc(C2CCN(CCCCNC(=O)c3ccc(-c4ccc(C(F)(F)F)cc4)cc3)CC2)c(O)c1,-0.37%,-0.08%,-0.78%
CCCCc1ccc(NC(=O)Nc2cccc(CCNCc3ccccc3)c2)cc1,11.8%,11.4%,10.2%
CN(CCCNCc1ccc2ccccc2c1)CCCNCc1ccc2ccccc2c1,12.4%,13.7%,3.29%
CC1CCc2sc(-c3nnc(SC(C)C(=O)NC4CC4)o3)cc2C1 (stereo unspecified),-0.92%,1.65%,1.25%
CN(C)CCn1cc(C(=O)c2cc(Cl)ccc2O)cc1-c1nc2ccccc2c(=O)[nH]1,0.7%,-0.71%,-2.96%
COC(=O)C(=O)c1c(-c2ccccc2)c(-c2ccc(OC)c(OC)c2)c2c3cc(OC)c(OC)cc3ccn12,13.2%,10.2%,8.49%

SMILES,inhibition [1],inhibition [2],inhibition [3]
Oc1c(C(Nc2ccccn2)c2ccco2)cc(Cl)c2cccnc12 (stereo unspecified),0.55%,1.24%,-1.1%
O=C(NC1CCCCCC1)[C@@H]1CCCN1C(=O)c1ccc(O)c(-c2ccc(Cl)c(Cl)c2)c1,0.09%,2.12%,-1.06%
N#CC1(CCCNCCc2ccc(O)cc2)CCCc2c(O)cccc21 (stereo unspecified),14.1%,12%,11.7%
Cc1cc(N2CCN(CC3CCN(C)CC3)CC2)nc(Nc2ccc(Cl)cc2)n1,0.56%,0.64%,2.21%
COc1cc2nc(N3CCC(CNC(=O)c4ccc(-c5cccc(C#N)c5)cc4)CC3)nc(N)c2cc1OC,3.6%,2.28%,2.21%
Cc1ccccc1C1CCN(C2CCC(NC(=O)/C=C/c3cccc(Cl)c3)CC2)CC1 (stereo unspecified),-2.09%,-2.1%,-3.2%
CCCNc1ccc2nccc(CCN3CCC(NCc4ccc5c(c4)NC(=O)CS5)CC3)c2n1,0.84%,3.1%,2.43%
CN1CCCN(Cc2cccc(-c3cccc(NC(=O)c4ccc(Cl)cc4)c3)c2)CC1,5.97%,4.21%,3.68%
O=C(NCC(c1ccc(C(F)(F)F)cc1)N1CCCC1)c1cc(-c2ccncc2)c(-c2cccc(O)c2)o1 (stereo unspecified),0.81%,-0.82%,-0.08%
O=C(NCCCNc1ccc2ccccc2n1)c1cc2c(Cl)cc(Cl)cc2[nH]1,0.34%,-0.36%,2.17%
CN(C)CCNCc1ccc(-c2cccc(-c3nc4ccccc4[nH]3)c2)cc1,10.5%,8.93%,8.27%
CO/C(=C\C=C\c1cc2cc(Cl)c(Cl)cc2[nH]1)C(=O)NCCCNC12CC3CC(CC(C3)C1)C2,3.15%,1.55%,0.89%
CCN(CCN(C)C)Cc1ccc(-c2ccc(NS(=O)(=O)c3cccc4cccnc34)cc2)cc1,14%,11.3%,6.11%
Cc1cc(O)c(-c2cccc(Oc3ccc(Cl)cc3)c2)c(C)n1,-1.02%,1.39%,-3.29%
O=C(/C=C/c1ccc(-c2nc3ccc(Cl)cc3[nH]2)cc1)NC1CCN(Cc2ccccc2)CC1,1.24%,1.66%,3.7%
CCCCCCCCCC(=O)NCC1CC(Br)=NO1 (stereo unspecified),-2%,-0.61%,-1.46%
CC(C)(C)Oc1ccc(CC2NC3(C(=O)N(Cc4ccc(C(C)(C)C)cc4)c4ccccc43)C3C(=O)N(c4ccc(Br)cc4)C(=O)C23)cc1 (stereo unspecified),-1.37%,3%,0.37%
Oc1ccc2[nH]c(-c3cccs3)nc2c1CN1CCC(N2CCCC2)CC1,3.78%,6.78%,5.89%
COc1cccc(-c2nn(C)c3sc(C(=O)NCCN(C)Cc4ccccc4)cc23)c1,2.97%,-0.73%,2.24%
N#Cc1ccc2c(c1)CCN(CCC1CCC(NC(=O)c3cc4ccccc4[nH]3)CC1)CC2 (stereo unspecified),8.94%,5.71%,6.21%
COCC(=O)Nc1nc2ccccc2[nH]1,2.56%,2.67%,2.36%
COc1cc2[nH]c(-c3ccc(O)cc3)c(C)c(=O)c2c(OC)c1OC,2.67%,0.09%,-2.9%
O=C(COC(=O)c1cccc(S(=O)(=O)N2CCc3ccccc32)c1)NNC(=O)c1cccs1,4.4%,4.13%,2.91%
Cc1cc(Nc2cc(Cl)cc(Cl)c2)nc(N)n1,9.89%,10.2%,6.94%

SMILES,inhibition [1],inhibition [2],inhibition [3]
COc1ccc2nccc([C@@H](O)CN3CCC(NCc4cc5ccccc5[nH]4)CC3)c2n1,46%,59.2%,62.5%
Cc1nc(N)nc(N)c1C#CC1CCCC1,5.81%,6.82%,2.76%
N#Cc1ccc(C=NNc2nc3ccccc3[nH]2)cc1,3.61%,1.98%,-0.11%
COc1ccc(CNC2CCN(C)CC2)cc1-c1ccc(S(=O)(=O)NC2CCC2)cc1,2.91%,2.71%,2.91%
COc1ccc(-n2ccnc2SCC(=O)Nc2cc(C(F)(F)F)ccc2Cl)c(OC)c1,12.8%,11.2%,7.95%
CCOc1cc2ncnc(Nc3ccc(OCc4ccccc4OC)c(OC)c3)c2cc1OCC,5.01%,2.81%,0.35%
COc1cc(CNC2Cc3ccccc3C2)ccc1Oc1ccc2nc[nH]c2c1,2.66%,0.67%,0.95%
O=C(/C=C/c1ccc(Cl)c(Cl)c1)NC1CCC(CN2CCC(c3nc4ccccc4n3CCCO)CC2)CC1 (stereo unspecified),0.86%,1.32%,1.75%
OC1=C2C(=Nc3ccccc3SC2c2ccccc2)c2ccccc21 (stereo unspecified),4.3%,5.31%,1.01%
COc1cc(COc2c(C)nc(N)nc2N)cc(OC)c1OC,5.98%,4.54%,4.97%
CNC(=O)/C=C/c1cc(NC(=O)Nc2ccnc3c(Br)cccc23)ccc1OC,3.51%,2.22%,0.98%
FC(F)(F)c1ccc2[nH]c(-c3ccc(-c4cccc(CNCC5CCCO5)c4)s3)nc2c1 (stereo unspecified),0.73%,2.27%,2.21%
Cc1cc(C=C2SC(=Nc3ccccc3)N(C3CCCC3)C2=O)c(C)n1-c1ccc(Cl)cc1,0.96%,0.85%,1.29%
CN(C)CCN(C)Cc1ccc(-c2ccc(NC(=O)c3cccc(C#N)c3)cc2)cc1,3.64%,2.58%,0.19%
CN(c1ccc(NC(=O)c2cccc(F)c2)cc1)C1CCCN(Cc2cccc(O)c2)C1 (stereo unspecified),-0.85%,-2.67%,-0.73%
CC(=O)c1ccc(Nc2c(C(N)=O)cnc3cc(-c4c(C)noc4C)ccc23)cc1,8.14%,6.39%,5.76%
C=CCOC(=O)N1CCC(CNCc2ccc(-c3cccc(-c4nc5cccc(C)c5[nH]4)c3)cc2)C1 (stereo unspecified),-0.46%,-0.4%,-2.77%
COc1ccc(NC(=O)[C@H](Cc2ccccc2)Nc2cc(C)nc(NCCc3cccnc3)n2)cc1,-0.56%,1.12%,1.34%
CCCN(CCCCCCN(CCC)CCc1ccc(O)c(O)c1)CCc1ccc(O)cc1,9.55%,12%,10.8%
CCCCCCN1CCC(NCc2cccc(-n3ccnc3)c2)CC1,8.02%,7.03%,9.81%
c1cc(CN2CCN(CCN3CCOCC3)CC2)cc(-c2ccc(-c3nc4ccccc4[nH]3)cc2)c1,10.9%,6.81%,9.58%
O=c1cc(NCCC(CNCCc2ccccc2)NCc2cc(Br)cc(Br)c2)[nH]c2ccccc12 (stereo unspecified),-5.14%,-3.71%,2.71%
Cc1ccc(NC(=O)c2cccc(CN3CCCN(Cc4cccc(O)c4)CC3)c2)cc1F,7.48%,8.09%,1.34%
CCCCNC(=O)[C@H](CC1CCCCC1)NC(=O)c1ccc(O)c(-c2ccc(Cl)c(Cl)c2)c1,-0.2%,-1.98%,0.36%
